Measurements as given in ChEMBL document CHEMBL3988442, “University of Dundee, Small-Polar-MMV Screening Library” (2021).

What follows are compounds tested against T1, Arginase-2, mitochondrial (Homo sapiens) (UniProt P78540) (assay: in vitro enzyme assay to detect the production of urea directly proportional to the activity of Arginase II). Details: 33.3 µM.
T1 sequence (whole entry): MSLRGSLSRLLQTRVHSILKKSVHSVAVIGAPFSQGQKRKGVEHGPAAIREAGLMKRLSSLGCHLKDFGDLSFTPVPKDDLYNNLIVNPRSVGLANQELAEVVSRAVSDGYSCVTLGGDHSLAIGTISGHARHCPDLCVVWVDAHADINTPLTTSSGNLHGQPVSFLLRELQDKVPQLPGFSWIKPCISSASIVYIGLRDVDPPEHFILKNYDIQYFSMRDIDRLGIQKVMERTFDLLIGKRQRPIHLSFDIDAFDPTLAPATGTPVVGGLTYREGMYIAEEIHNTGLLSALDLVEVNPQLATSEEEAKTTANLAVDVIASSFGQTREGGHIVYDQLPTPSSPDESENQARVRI
Format: functional
Design: scale not given: in the data most compounds retested in dose-response had high values

Compound	Percent Effect
CCc1ccsc1C(=O)N1CCN(CC(O)CC)CC1 (stereo not given)	-3.48%
COCCC(=O)N1CCC2(CC1)CC(c1ccccc1)CN(C)C2 (stereo not given)	1.75%
COc1ccc(CNCc2ccc(N3CCCCC3)nc2)cc1OC	2.87%
Cc1cc(C)n(CC2CCCN2CCc2ccncc2)n1 (stereo not given)	-2.87%
COCCc1noc(CN2CCCC2Cn2cc(C)cn2)n1 (stereo not given)	-7.98%
CC(NC(=O)N(C)CCCOc1ccc(F)cc1)c1nncn1C (stereo not given)	5.76%
CC(Nc1cccc(CN2CCOC2=O)c1)C(=O)Nc1ccccc1F (stereo not given)	4.51%
COc1cccc2c1OCC(C(=O)NC1CCN(S(C)(=O)=O)CC1)C2 (stereo not given)	12.2%
CC(=O)N1CCCC1c1cc(N2CCN(C3CCCC3)CC2)cc(C)n1 (stereo not given)	1.33%
Cn1cnc2c1CCN(Cc1ccc(C(=O)N3CCCC3)cc1)C2	4.51%
c1csc(CN2CCOCC3(CCN(C4CCOCC4)C3)C2)n1 (stereo not given)	-5.67%
CCN(CC1CCOC1)C(=O)Nc1ccc(-n2cncn2)nc1 (stereo not given)	0%
Cn1cc(NC(=O)N2CCC(NS(C)(=O)=O)CC2)ccc1=O	13.9%
O=C(NCCNC(=O)c1scnc1Cl)c1ccccc1	-0.887%
Cc1cc(C(=O)O)cc(S(=O)(=O)Nc2ccc3c(c2)OCO3)c1C	3.69%
Cc1ccc(-c2cc(CN3CCCC(Cn4cncn4)C3)on2)cc1 (stereo not given)	1.84%
CNc1cncc(C2CCCN2C(=O)c2ccc3oc(C)cc3c2)n1 (stereo not given)	-1.33%
Cc1cc(NC(=O)CN2CCCC2c2noc(C(C)C)n2)n(C)n1 (stereo not given)	-0.444%
COCCC(=O)N1CCCC2(CCC(=O)N2CCOC)CC1 (stereo not given)	4.57%

What follows are compounds tested against T2, Proteasome subunit beta (Trypanosoma cruzi) (UniProt O96673) (assay: Trypanosoma cruzi proteasome chymotrypsin-like activity (TcProtChymo) assay.). Details: 9.37 µM.
T2 sequence (whole entry): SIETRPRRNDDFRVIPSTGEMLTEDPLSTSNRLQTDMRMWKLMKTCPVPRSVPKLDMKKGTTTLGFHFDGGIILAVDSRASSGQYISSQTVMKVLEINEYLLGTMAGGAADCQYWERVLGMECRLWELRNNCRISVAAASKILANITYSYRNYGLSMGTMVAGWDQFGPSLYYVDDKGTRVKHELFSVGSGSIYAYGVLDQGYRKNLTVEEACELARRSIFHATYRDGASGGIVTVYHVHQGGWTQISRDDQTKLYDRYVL
Format: functional
Design: scale not given: in the data most compounds retested in dose-response had high values

Compound	Percent Effect
O=C(CSc1ccc(F)c(F)c1)NS(=O)(=O)c1ccc2c(c1)OCCO2	3.16%
CC1COCCN1C(=O)c1cccc(OCc2cscn2)c1 (stereo not given)	9.3%
Cc1[nH]ccc1C(=O)N1CCCC(c2nccn2Cc2cscn2)C1 (stereo not given)	15.2%
O=C(c1ccc(C(F)(F)F)nc1)N1CCCC(n2cncn2)C1 (stereo not given)	3.33%
Cc1ccc2oc(C(=O)N3CCC(C(=O)N4CCCC4)CC3)cc2n1	-0.768%
Cc1ccc(N2CCCN(C(=O)c3c(C)oc(C)c3C)CC2)nn1	9.92%
CN(c1ccncn1)C1CC2(CCN(C(=O)c3ccsc3)C2)C1 (stereo not given)	17.2%
CCc1nc(C2CCCN2C(=O)c2ncoc2CC)no1 (stereo not given)	-5.38%
CCc1c(C)nn(CCNC(=O)C2CCCN(C(=O)N(C)C)C2)c1C (stereo not given)	7.36%
CCn1ncnc1C1CC(=O)NCc2nc3ccccn3c21 (stereo not given)	4.62%
Cc1nc(CN2CCCC(CCc3ccc(F)cc3F)C2)c[nH]1 (stereo not given)	3.94%
COc1ccc(C2CC(=O)Nc3c2nc2n3CCCC2)cc1OC (stereo not given)	15.9%
O=C(c1cc(Cl)c2c(c1)OCO2)N1CCCC(n2ccnc2)C1 (stereo not given)	7.72%
Cc1ccccc1N1CC2(CCN(S(=O)(=O)C3CC3)C2)CC1=O (stereo not given)	17.4%
CCc1nc(CN2CCCN(C(=O)COCC3CC3)CC2)cs1	9.64%
O=C1CN(Cc2ccc(-c3ccccc3C(=O)O)cc2)CCN1	14.1%
Cc1cn2c(n1)CCC(NC(=O)c1cc(Br)cn1C)C2 (stereo not given)	8.23%
COCc1ncc(CN2CCC(Oc3ccccc3OC)CC2)cn1	9.59%

Compound	Percent Effect
Cn1cc(N2CC3(COCCN(Cc4ccsc4)C3)OCC2=O)cn1 (stereo not given)	2.21%
CC(C)c1nn(C)c(N2CCOCC2)c1CNCC(=O)N(C)C	10.5%
CCc1ccsc1C(=O)N1CCN(CC(O)CC)CC1 (stereo not given)	0.877%
COCCC(=O)N1CCC2(CC1)CC(c1ccccc1)CN(C)C2 (stereo not given)	18.7%
COc1ccc(CNCc2ccc(N3CCCCC3)nc2)cc1OC	8.62%
Cc1cc(C)n(CC2CCCN2CCc2ccncc2)n1 (stereo not given)	17.1%
COCCc1noc(CN2CCCC2Cn2cc(C)cn2)n1 (stereo not given)	3.31%
CC(NC(=O)N(C)CCCOc1ccc(F)cc1)c1nncn1C (stereo not given)	17.4%
CC(Nc1cccc(CN2CCOC2=O)c1)C(=O)Nc1ccccc1F (stereo not given)	3.5%
COc1cccc2c1OCC(C(=O)NC1CCN(S(C)(=O)=O)CC1)C2 (stereo not given)	18.7%
CC(=O)N1CCCC1c1cc(N2CCN(C3CCCC3)CC2)cc(C)n1 (stereo not given)	7.22%
Cn1cnc2c1CCN(Cc1ccc(C(=O)N3CCCC3)cc1)C2	11%
c1csc(CN2CCOCC3(CCN(C4CCOCC4)C3)C2)n1 (stereo not given)	16.9%
CCN(CC1CCOC1)C(=O)Nc1ccc(-n2cncn2)nc1 (stereo not given)	9.3%
Cn1cc(NC(=O)N2CCC(NS(C)(=O)=O)CC2)ccc1=O	1.11%
O=C(NCCNC(=O)c1scnc1Cl)c1ccccc1	14.2%
Cc1cc(C(=O)O)cc(S(=O)(=O)Nc2ccc3c(c2)OCO3)c1C	19.7%
Cc1ccc(-c2cc(CN3CCCC(Cn4cncn4)C3)on2)cc1 (stereo not given)	4.39%
